Test results as given in PubChem BioAssay (NCI).
About 79,000 compounds went through this panel and 15% of them were active in at least one assay; those are over-represented in the sample as a whole. A number with no mark means an inactive call. Calls of active or inactive are those of the source. Cut-off read from the data, not from the text of the source: active = growth inhibition above about 70%; inactive = the rest.

Legend:
[1] = NCI Yeast Anticancer Drug Screen. Data for the rad50 strain (AID 155);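 note: 0% = growth of vehicle-only cultures of the same strain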; settings: S. cerevisiae rad50 strain growth inhibition; at 50.0 µM; stronger effect = higher value
Procedure, shortened: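 Relative growth inhibition (compound vs vehicle) was measured in yeast with a defined repair-gene alteration.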

[2] = NCI Yeast Anticancer Drug Screen. Data for the mec2-1 strain (AID 157); settings: S. cerevisiae mec2-1 strain, at 50.0 µM, stronger effect = higher value
Procedure, shortened: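 Yeast mec2-1 mutant treated with compound. Readout: growth inhibition vs vehicle controls.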

[3] = NCI Yeast Anticancer Drug Screen. Data for the sgs1 mgt1 strain (AID 161);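 note: 0% = growth of cultures given vehicle only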; settings: S. cerevisiae sgs1 mgt1 strain, at 50.0 µM, stronger effect = higher value
Procedure, shortened: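 Inhibition of yeast growth, normalised to vehicle-treated controls, is reported for a strain bearing genetic alterations in DNA damage repair.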

[4] = NCI Yeast Anticancer Drug Screen. Data for the cln2 rad14 strain (AID 165);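 note: 0% = growth equal to vehicle treated cultures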; settings: S. cerevisiae cln2 rad14 strain, at 50.0 µM, stronger effect = higher value
Procedure, shortened: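 cln2 rad14 yeast strain; compound exposure; growth inhibition read vs vehicle controls.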

[5] = NCI Yeast Anticancer Drug Screen. Data for the bub3 strain (AID 167); settings: S. cerevisiae bub3 mutant strain, at 50.0 µM, stronger effect = higher value
Procedure, shortened: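 Screening used yeast with an engineered genetic alteration affecting cell cycle control. Compound-exposed cultures were compared with vehicle cultures, and reduced growth was taken as inhibition.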

[6] = NCI Yeast Anticancer Drug Screen. Data for the mlh1 rad18 strain (AID 175); settings: S. cerevisiae mlh1 rad18 strain growth inhibition; at 50.0 µM; stronger effect = higher value
Procedure, shortened: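 Yeast w/ defined DNA-repair lesions; compound exposure; growth vs vehicle controls → % inhibition.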

Compound	growth inhibition [1]	growth inhibition [2]	growth inhibition [3]	growth inhibition [4]	growth inhibition [5]	growth inhibition [6]
COC(=O)NN/C=C(\C=Nc1ccccc1)[N+](=O)[O-]	-0.25%	11.1%	17.4%	18.4%	12.9%	5.4%
Brc1ccccc1-c1nc2ccccc2[nH]1	4.1%	-4.4%	4%	-63%	-6.1%	-2.55%
O=C1OCC2CC1C(=O)O2 (stereo not given)	-7.65%	0.3%	5.95%	4.7%	-3.6%	6.65%
COC1=c2\cccc\c2=c2/cccc/c2=c2\cccc\c2=N\1	17.4%	13.1%	11.4%	12.2%	13.4%	17.5%
CC(=O)Oc1c(Cl)c(Cl)c(C#N)c(Cl)c1C#N	30.4%	1.7%	26.2%	10.8%	8.8%	26.1%
CCC(C)NC(=O)c1ccccc1C (stereo not given)	6.25%	-2.75%	-3.2%	-10.2%	8.15%	-0.2%
COC(=O)c1cc(C(=O)OC)cc([N+](=O)[O-])c1	-6.4%	-21.9%	8.75%	20.4%	-38.5%	0.05%
COc1cc2c(c(OC)c1OC)-c1ccc(SC)c(=O)cc1C(N=C(NC1OCC(OC(C)=O)C(OC(C)=O)C1OC(C)=O)SN(NC(=O)OCc1ccccc1)C(=O)OCc1ccccc1)CC2 (stereo not given)	5.6%	10.4%	24.4%	-11.7%	-1.55%	32.3%
CC(=O)OC1COC(NC(=O)N(CCCl)N=O)C(OC(C)=O)C1OC(C)=O (stereo not given)	6.25%	7.55%	-25.8%	-11.2%	-31.2%	48.8%
N#CC(C#N)=CN1CCNC1=S	14.3%	-1.2%	20.4%	16.6%	17.6%	17.6%
OC(CCl)(CCl)CCl	9.5%	-11.9%	-9.7%	-16.5%	-2.05%	18.8%
CSc1ccc(NC(=O)Nc2cc(C(C)C)ccc2C)cc1	0.6%	38.4%	13.9%	-18%	43.2%	28.2%
O=C1C=CC(n2cc(F)c(=O)[nH]c2=O)O1 (stereo not given)	27.1%	44.2%	44.9%	12.9%	9.3%	-43.9%
COc1ccc(N=C2C(=Nc3ccc(OC)cc3)N(c3ccccc3[N+](=O)[O-])C(=S)N2c2ccc(OC)cc2)cc1	3.6%	-24%	10.7%	-49.5%	-1.35%	-10.9%
Cn1c(-c2ccccc2)cc(=O)cc1-c1ccccc1	-22.9%	13.1%	-10.2%	-1.25%	-4.45%	-19.2%
CC(=O)OCC(C)Cc1ccccc1 (stereo not given)	6.35%	13.8%	-0.25%	8.2%	1.9%	-2.25%
CSC(=S)Nc1cc(C)cc(C)n1	29.8%	17.7%	62.1%	38%	42.8%	60.8%
Cc1c(Cl)cccc1NC(=O)Oc1ccccc1Cc1ccccc1	-0.8%	43.1%	40%	-2.7%	67.5%	52.2%
c1ccc2c(c1)SCCCSCCCS2	-4.35%	-4.6%	-5.45%	-9.4%	9.15%	-11.4%
NNC(=Nc1ccccc1)SCc1ccccc1	3.05%	0.5%	23.4%	7.75%	20.2%	-30.9%

Compound	growth inhibition [1]	growth inhibition [2]	growth inhibition [3]	growth inhibition [4]	growth inhibition [5]	growth inhibition [6]
NC(=O)/C(=C(/O)C(=O)O)c1ccnc2ccccc12	4.85%	-4.8%	7.35%	-41%	-4.2%	-2.15%
CCCCCCCCCCC/C=N\[N+](C)(C)C	98.3% (active)	99.3% (active)	98.7% (active)	96.8% (active)	98.8% (active)	98.2% (active)
COc1cc2c(cc1OC)C(=O)C1(CO)COC(=O)C1C2 (stereo not given)	-7.7%	-19%	-2.15%	-1.4%	-1%	5.9%
Cc1cc(-c2ccc(N=Nc3c(C)nn(-c4ccc(S(=O)(=O)O)cc4)c3O)c(C)c2)ccc1N=Nc1ccc(O)c(C(=O)O)c1	26%	12.4%	26.2%	20.9%	18.6%	21%
Nc1nc(=O)[nH]nc1SCc1ccccc1	39.2%	0.1%	1.05%	2.45%	10%	10.5%
CCc1ccc(OC(=O)CCl)cc1	-19.4%	9.5%	-21.6%	-28.7%	-3.4%	-42.5%
N#Cc1ccccc1OCCCCCCCCCCOc1ccccc1C#N	-2.8%	-4.15%	-19.6%	31.4%	-1%	3.8%
Cc1cn(C2CC3[O][Sn]([c]4ccccc4)([c]4ccccc4)[O]CC3O2)c(=O)[nH]c1=O (stereo not given)	8.65%	35.8%	16.6%	7.6%	13.2%	47%
CCCCCCCCCCCCCCCCC[CH2][Sn]([Cl])([CH2]CCCCCCCCCCCCCCCCC)[CH2]CCCCCCCCCCCCCCCCC	9.15%	-1.2%	-16.7%	-2.55%	-2.1%	-13.7%
CC(C)=CC(Cc1ccccc1)S(=O)(=O)c1nc2ccccc2s1 (stereo not given)	8.8%	33.4%	12.1%	9.4%	31.2%	-16.9%
CS(=O)(=O)OCCCCCCCCCOS(C)(=O)=O	-10.9%	-26.1%	-3.6%	-0.05%	-18.8%	-12.3%
COCC1OCCN1C (stereo not given)	12.7%	7.75%	-10%	17.4%	5.65%	-32.1%
CCOC(=O)C(=CN1CCCc2ccccc21)C(=O)OCC	5.05%	-17.1%	13.6%	-35%	5.4%	-6.15%
NCC(O)c1cc(I)c(Oc2ccc(O)cc2)c(I)c1 (stereo not given)	7.65%	-19.8%	-22.6%	12.3%	-1.35%	-11.5%
COc1cc(/C=C/C(=O)OC2C(O)C3CC(OC(=O)c4cc(OC)c(OC)c(OC)c4)CC2N3C)cc(OC)c1OC (stereo not given)	0.55%	-21.6%	7.6%	6.15%	-7.95%	-4.95%
CC(C(/C=N/NC(N)=S)=N/NC(N)=S)N1C(=O)c2ccccc2C1=O (stereo not given)	3.75%	-11.2%	-16.9%	-5.1%	2.45%	23.9%
CC1=C(CO)C(=O)O[C@@H]([C@@H](C)[C@H]2CC[C@H]3[C@@H]4C[C@H]5O[C@]56[C@@H](O)C=CC(=O)[C@]6(C)[C@H]4CC[C@]23C)C1	86.2% (active)	89.2% (active)	86.5% (active)	83.3% (active)	89.7% (active)	85% (active)
CCOC(=O)C1=C(C(=O)c2cccc3ccccc23)C(c2cccc([N+](=O)[O-])c2)C(C(=O)c2cccc3ccccc23)=C(C(=O)OCC)N1	-12.9%	-7.75%	13.7%	-26.3%	-45.6%	-25.2%
N=C(N)c1ccc(NC(=O)c2ccc(C(=O)Nc3ccc(C(=N)N)cc3)c(N)c2)cc1	9.9%	18.1%	-7.6%	-7.85%	-1.95%	-7.3%
NNc1nc2ccccc2c(=O)n1NC(=O)C(=O)Nc1cccc(C(F)(F)F)c1	-0.35%	17.6%	-3.9%	-38.6%	-6.15%	31.4%
